Where “and” joins values, the source holds several entries; their conditions need not be identical. Equal values may be shown once. Inconclusive results are not listed. A structure can be active in one record and inactive in another. Calls of active or inactive are those of the source. Unless noted, calls come from the whole dose curve.
What was measured:
[1] = qHTS assay to identify small molecule antagonists of the vitamin D receptor (VDR) signaling pathway - cell viability counter screen (AID 743225; active = well fitted curve in the direction sought with a large enough effect in the repeat runs; an effect the other way counts as inactive or inconclusive; note: % is set by controls: 0 for no effect and ±100 for the full control effect; nearly all actives have a fitted effect of over 50% in size)
Summary of the method: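 Cells (VDR-UAS-bla HEK 293T) are plated, rested 4 h at 37C, dosed with compound and 3 nM final 1-alpha,25-dihydroxy vitamin D3, and incubated 16 h. Viability is taken from CellTiter-Glo luminescence in the reporter wells.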

[2] = qHTS assay to identify small molecule agonists of the NFkB signaling pathway - cell viability counter screen (AID 1159515); note: series mostly up to about 61 µM; % is set by controls: 0 for no effect and ±100 for the full control effect; nearly all actives have a fitted effect of over 55% in size
Summary of the method: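 Counter screen run alongside the NFkB-bla agonist assay: ME-180 reporter cells exposed to compounds for 5 hr, then lysed with CellTiter-Glo in the same wells. Luminescence, read after 30 min, reflects viable cells.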

[3] = qHTS assay to identify small molecule agonists of the endoplasmic reticulum stress response signaling pathway (AID 1159516; active = well fitted activation curve with a large enough effect in the signal ratio in the repeat runs, not every such curve was filed as active; the % refers to the signal ratio; note: % is set by controls: 0 for no effect and ±100 for the full control effect)
Summary of the method: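 For this screen, HeLa cells stably carrying beta-lactamase under the ER stress response element received test compounds, positive controls or DMSO for 5 hr at 37 C; B/G FRET substrate was then added and dual-wavelength emission recorded.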

[4] = qHTS assay to identify small molecule agonists of the endoplasmic reticulum stress response signaling pathway - cell viability counter screen (AID 1159517); note: nearly all actives have a fitted effect of over 50% in size; note: potency is the fitted concentration of half-maximal effect; for activity change, negative = cytotoxicity: series mostly up to about 61 µM; % is set by controls: 0 for no effect and ±100 for the full control effect
Summary of the method: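 In parallel with the ESRE reporter read, cytotoxicity was scored by CellTiter-Glo luminescence (30 min, room temperature) on HeLa ESRE-bla cells dosed for 5 hr.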

[5] = qHTS assay to identify small molecule antagonists of the retinoid-related orphan receptor gamma (ROR-gamma) signaling pathway - cell viability counter screen (AID 1159520; active = well fitted curve in the direction sought with a large enough effect in the repeat runs; an effect the other way counts as inactive or inconclusive; note: % is set by controls: 0 for no effect and ±100 for the full control effect; nearly all actives have a fitted effect of over 50% in size)
Summary of the method: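 Tet-on ROR gamma CHO cells were given compounds for 2 hr, then doxycycline hyclate at 1 uM final, and incubated 16 hr at 37 C. Viability was measured as ATP content by CellTiter-Glo luminescence.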

[6] = molecular target: Nuclear receptor ROR-gamma (Homo sapiens) (UniProt P51449); test: qHTS assay to identify small molecule antagonists of the retinoid-related orphan receptor gamma (ROR-gamma) signaling pathway (AID 1159521; active = well fitted curve in the direction sought with a large enough effect in the repeat runs; an effect the other way counts as inactive or inconclusive; note: nearly all actives have a fitted effect of over 50% in size; note: potency is the fitted concentration of half-maximal effect)
Summary of the method: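 RORγ antagonism is scored from reduced reporter luminescence in Tet-on CHO cells. Induction used 1 uM final doxycycline hyclate for 16 h at 37 C, following a 2 h compound exposure.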

[7] = qHTS assay to identify small molecule agonists of the AP-1 signaling pathway - cell viability counter screen (AID 1159525); note: nearly all actives have a fitted effect of over 55% in size
Summary of the method: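 Same-well cytotoxicity counter screen of the Tox21 10K library in ME-180 cells. The readout is ATP-dependent luminescence after 5 h compound treatment. Data are normalised to DMSO and tetra n-octyl ammonium bromide controls.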

[8] = qHTS assay to identify small molecule agonists of the AP-1 signaling pathway (AID 1159526); note: % is set by controls: 0 for no effect and ±100 for the full control effect
[9] = qHTS assay to identify small molecule agonists of the NFkB signaling pathway (AID 1159509; active = well fitted curve in the direction sought with a large enough effect in the signal ratio in the repeat runs, not every such curve was filed as active; the % refers to the signal ratio; note: series mostly up to about 61 µM; % is set by controls: 0 for no effect and ±100 for the full control effect)
Summary of the method: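 Agonist activity was read as beta-lactamase-driven FRET change (460 and 530 nm emission, 405 nm excitation) following 1.5 hr substrate loading at room temperature. Beforehand, ME-180 NFkB-bla reporter cells were treated with compounds for 5 hr at 37 C.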

[10] = qHTS assay to identify small molecule agonists of the vitamin D receptor (VDR) signaling pathway - cell viability counter screen (AID 743224; active = well fitted curve in the direction sought with a large enough effect in the repeat runs; an effect the other way counts as inactive or inconclusive; note: nearly all actives have a fitted effect of over 50% in size; note: potency is the fitted concentration of half-maximal effect)
Summary of the method: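 Counter screen for cytotoxicity: VDR-bla cells at 2,000 cells/well, 16 h compound exposure, then CellTiter-Glo luminescence after the beta-lactamase measurement.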

C=CC=O
inactive: Potency [1] | outcome [2] | outcome [3] | Potency [4] | Potency [5] | Potency [6] | Potency [7] | outcome [8]

C#CCOC(=O)/C=C(C)/C=C/CC(C)CCCC(C)C (centres undefined)
inactive: Potency [1] | outcome [9] | outcome [2] | outcome [3] | Potency [4] | Potency [6] | Potency [7] | outcome [8]

C[C@]12C=CC(=O)C=C1CC[C@@H]1[C@@H]2CC[C@@]2(C)[C@H]1CC[C@]2(C)O
inactive: Potency [10] | Potency [1] | outcome [9] | outcome [2] | outcome [3] | Potency [4] | Potency [6] | Potency [7] | outcome [8]

N#CC(Br)(Br)C(N)=O
inactive: Potency [10] | Potency [1] | outcome [9] | outcome [2] | outcome [3] | Potency [4] | Potency [6] | Potency [7] | outcome [8]

NCCOS(=O)(=O)O
inactive: Potency [10] | Potency [1] | outcome [9] | outcome [2] | outcome [3] | Potency [4] | Potency [6] | Potency [7] | outcome [8]

Cn1c(CCCC(=O)O)nc2cc(N(CCCl)CCCl)ccc21
inactive: Potency [10] | Potency [1] | outcome [9] | outcome [2] | outcome [3] | Potency [4] | Potency [6] | Potency [7] | outcome [8]

NC(=O)CS(=O)C(c1ccccc1)c1ccccc1 (centres undefined)
inactive: Potency [10] | outcome [9] | outcome [2] | outcome [3] | Potency [4] | Potency [6] | Potency [7] | outcome [8]

CCNP(=S)(OC)O/C(C)=C/C(=O)OC(C)C (centres undefined)
inactive: Potency [10] | Potency [1] | outcome [9] | outcome [2] | outcome [3] | Potency [4] | Potency [6] | Potency [7] | outcome [8]

O=c1[nH]c2ccccc2o1
inactive: Potency [10] | Potency [1] | outcome [9] | outcome [2] | outcome [3] | Potency [4] | Potency [6] | Potency [7] | outcome [8]

O=C(NC(O)C(Cl)(Cl)Cl)NC(O)C(Cl)(Cl)Cl (centres undefined)
inactive: Potency [1] | outcome [9] | outcome [2] | outcome [3] | Potency [4] | Potency [6] | Potency [7] | outcome [8]

C[C@@H](N)[C@@H](O)c1ccccc1
inactive: Potency [10] | Potency [1] | outcome [9] | outcome [2] | outcome [3] | Potency [4] | Potency [6] | Potency [7] | outcome [8]

O=C(CCl)NCO
inactive: Potency [1] | outcome [9] | outcome [2] | outcome [3] | Potency [4] | Potency [6] | Potency [7] | outcome [8]

ClC1=C(Cl)C2(Cl)C(CBr)CC1(Cl)C2(Cl)Cl (centres undefined)
54.9 µM (active) and inactive: Potency [4]
34.7 µM (active) and inactive: Potency [10]
inactive: outcome [9] | outcome [2] | outcome [3] | Potency [6] | Potency [7]

Brc1c(Br)c(Br)c(Br)c(Br)c1Br
inactive: activity change, negative = cytotoxicity [10] 9.04% [at 5.95 µM] | activation [9] 0.368% [at 6.95 µM] | activity, negative = cytotoxic [2] -11.1% [at 6.95 µM] | activation [3] -0.555% [at 6.95 µM] | activity change, negative = cytotoxicity [4] 1.86% [at 6.95 µM] | activity change, negative = inhibition [6] 19.7% [at 8.39 µM] | viability change, negative = cytotoxic [7] -3.27% [at 6.97 µM] | activation [8] -7% [at 6.97 µM]

C=CCC1(C(C)CC)C(=O)NC(=O)NC1=O (centres undefined)
inactive: Potency [10] | Potency [1] | outcome [9] | outcome [2] | outcome [3] | Potency [4] | Potency [6] | Potency [7] | outcome [8]

CC(C)(C)c1cc(O)ccc1O
active: Potency [6] 13.7 µM and 24.3 µM
inactive: Potency [10] | Potency [1] | outcome [9] | outcome [2] | outcome [3] | Potency [4]

CC1=C2[C@H]3OC(=O)[C@@H](C)[C@@H]3CC[C@@]2(C)C=CC1=O
inactive: Potency [10] | Potency [1] | outcome [9] | outcome [2] | outcome [3] | Potency [4] | Potency [6] | Potency [7] | outcome [8]

COc1ccc(CN2CCNCC2)c(OC)c1OC
inactive: Potency [10] | Potency [1] | outcome [9] | outcome [2] | outcome [3] | Potency [4] | Potency [6] | Potency [7] | outcome [8]

ClCOCCl
inactive: Potency [10] | Potency [1] | outcome [9] | outcome [2] | outcome [3] | Potency [4] | Potency [6] | Potency [7] | outcome [8]

CN1COCN(Cc2cnc(Cl)s2)/C1=N\[N+](=O)[O-]
inactive: Potency [10] | Potency [1] | outcome [9] | outcome [2] | outcome [3] | Potency [4] | Potency [6] | Potency [7] | outcome [8]

CC(Cc1ccccc1)NCCn1cnc2c1c(=O)n(C)c(=O)n2C (centres undefined)
inactive: Potency [1] | outcome [9] | outcome [2] | outcome [3] | Potency [4] | Potency [6] | Potency [7] | outcome [8]

O=C(Cl)C(Cl)(Cl)Cl
inactive: Potency [10] | outcome [9] | outcome [2] | outcome [3] | Potency [4] | Potency [6] | Potency [7] | outcome [8]

CCC1(CC)C(=O)C=CNC1=O
inactive: Potency [10] | Potency [1] | outcome [9] | outcome [2] | outcome [3] | Potency [4] | Potency [6] | Potency [7] | outcome [8]

CN(CCO)CCO
inactive: Potency [10] | Potency [1] | outcome [9] | outcome [2] | outcome [3] | Potency [4] | Potency [6] | Potency [7] | outcome [8]
